In PubChem BioAssay (NCATS):
Values joined by “and” are separate entries in the source; they are usually repeats but may differ in a detail not shown here. Equal values may be shown once. Records with an inconclusive call do not appear. Active and inactive are the calls of the source. The call rests on the fitted dose curve; in most records, active means well fitted curve in the direction sought with a large enough effect; inconclusive means small, poorly fitted or top-dose-only effect, or another doubt; inactive means no such curve, though single readings can be large; an effect the other way counts as inactive or inconclusive.

Experiment: Primary qHTS for inhibitors of nuclear receptor binding SET domain protein 2 (NSD2) in an isogenic RCH-ACV NSD2 p.E1099K mutant (9B) (AID 1645876)
Conditions: RCH-ACV NSD2 E1099K (9B) viability, CellTiter-Glo, 72 h; series mostly up to 44.9 µM; activity change, negative = viability loss: at the top concentration
Further: nearly all actives have a fitted effect of over 70% in size.
On the % scale 0 is the no-effect control and ±100 the full control effect; potency means the concentration at half of the fitted maximal effect.

Compound	Potency	activity change, negative = viability loss
CC(C)C[C@H](NC(=O)CNC(=O)c1cc(Cl)ccc1Cl)B1OC(=O)CC(CC(=O)O)(C(=O)O)O1 (stereo partly specified)	0.186 µM (active)	–
CCCCOc1ccc(C(=O)Nc2ccc(F)cc2F)cc1	–	0.332% (inactive)
CCc1c(O)cc(O)c(C(=O)c2ccc(OCCN3CCOCC3)c(OC)c2)c1CC(=O)N(CCOC)CCOC	0.372 µM (active)	–
C[C@H](O)[C@@H]1C(=O)N2C(C(=O)O)=C(S[C@@H]3CN[C@H](CNS(N)(=O)=O)C3)[C@@H](C)[C@@H]12	–	-6.64% (inactive)
Cc1cnc(Nc2ccc(CN3CCOCC3)cc2)nc1Nc1cccc(S(=O)(=O)NC(C)(C)C)c1	1.18 µM (active) and 578 nM (active)	–
C=C(C)[C@@H]1CC[C@]2(C)CC[C@]3(C)[C@H](CC[C@@H]4[C@@]5(C)CC[C@H](O)C(C)(C)[C@H]5CC[C@]43C)[C@@H]12	–	1.47% (inactive)
NC(=O)c1cccc(-c2cccc(OC(=O)NC3CCCCC3)c2)c1	–	-16.4% (inactive)
CS(=O)(=O)N1CCc2c(-c3cnc(N)nc3)nc(N3CCOCC3)nc21	920 nM (active) and 468 nM (active)	–
C[C@H](NC(=O)Cc1cc(F)cc(F)c1)C(=O)N[C@H](C(=O)OC(C)(C)C)c1ccccc1	–	-6.89% (inactive)
COc1ccc(S(=O)(=O)Nc2cccnc2Nc2ccc(O)cc2)cc1	9.34 µM (active)	–
O=C(O)c1ccc(Nc2ncc3c(n2)-c2ccc(Cl)cc2C(c2c(F)cccc2F)=NC3)cc1	258 nM (active) and 742 nM (active)	–
Cc1ncc(-c2ccnc(Nc3ccc(S(C)(=O)=O)cc3)n2)n1C(C)C	1.45 µM (active) and 742 nM (active)	–
Oc1ccc([C@@H]2Oc3ccc(O)cc3[C@@H]3CCC[C@@H]32)cc1	8.33 µM (active)	–
FC(F)c1nc2ccccc2n1-c1nc(N2CCOCC2)nc(N2CCOCC2)n1	57.8 nM (active) and 41.7 nM (active)	–
Cc1cnc(Nc2ccc(N3CCN(C)CC3)cc2)nc1Nc1cccc(S(=O)(=O)NC(C)(C)C)c1	1.66 µM (active)	–
N#Cc1c(C2CCNCC2)cc(-c2c(O)cccc2OCC2CC2)nc1N	11.8 µM (active)	–

Compound	Potency	activity change, negative = viability loss
Cc1ccccc1C(=O)Nc1ccc(C(=O)N2CCCC(O)c3cc(Cl)ccc32)c(C)c1 (stereo unspecified)	13.3 µM (active)	–
C#Cc1cccc(Nc2ncnc3cc(OCCOC)c(OCCO)cc23)c1	14.8 µM (active)	–
O=C1CSC(=O)N1C(CCc1ccncc1)COc1ccc(-c2cccc([N+](=O)[O-])c2)cc1 (stereo unspecified)	14.8 µM (active)	–
CC(O)(C#Cc1ccc2c(c1)N(c1nc(N)ncc1Cl)CC2)c1nccs1 (stereo unspecified)	13.2 µM (active)	–
C=CC(=O)Nc1ccc2ncnc(Nc3ccc(OCc4cccc(F)c4)c(Cl)c3)c2c1	7.28 µM (active) and 5.9 µM (active)	–
c1ccc2c(Oc3nc(Nc4ccc(N5CCOCC5)cc4)c4ncn(C5CCCCC5)c4n3)cccc2c1	inactive	–
CN1CCCN(C(=O)c2cccc(-c3ccc(C=C4C(=O)Nc5ccc(Cl)cc54)o3)c2)CC1	0.206 µM (active)	–
CN1CCc2c(c3ccccc3n2Cc2ccc(C(=O)NO)cc2)C1	16.3 µM (active) and 18.6 µM (active)	–
Cc1coc2c1C(=O)C(=O)c1c-2ccc2c(C)cccc12	–	-8.7% (inactive)
Cc1cc(C(=O)NOCCO)c(Nc2ccc(I)cc2F)n(C)c1=O	–	-21.7% (inactive)
c1cncc(CN2CCC(n3ncc4c(N5CCOCC5)nc(-c5ccc6[nH]ccc6c5)nc43)CC2)c1	916 nM (active) and 833 nM (active)	–
CC1=C(C(=O)Nc2cc3cn[nH]c3cc2F)C(c2ccc(Cl)cc2F)N=C(c2ccnc(Cl)c2)N1 (stereo unspecified)	5.78 µM (active) and 9.34 µM (active)	–
CC(C)n1cnc2c(NCCc3ccc(O)cc3)nc(-c3csc4ccccc34)nc21	20.5 µM (active)	–
FC(F)(F)c1ccc(Nc2nc3ccc(Oc4ccnc(-c5ncc(C(F)(F)F)[nH]5)c4)cc3[nH]2)cc1	14.8 µM (active)	–
C=Cc1c(C)c2cc3nc(cc4[nH]c(cc5nc(cc1[nH]2)C(C)=C5CCC(=O)O)c(CCC(=O)OC)c4C)[C@@]1(C)C3=CC=C(C(=O)OC)[C@H]1C(=O)OC	–	-24.7% (inactive)

Experiment: Primary qHTS for inhibitors of nuclear receptor binding SET domain protein 2 (NSD2) in an RCH-ACV wild type WT cells (2C) (AID 1645877)
Conditions: RCH-ACV (leukaemia line) NSD2 WT (2C) viability, CellTiter-Glo, 72 h; series mostly up to 44.9 µM; activity change, negative = cell killing: at the top concentration

Compound	Potency	activity change, negative = cell killing	outcome
CC(C)C[C@H](NC(=O)CNC(=O)c1cc(Cl)ccc1Cl)B1OC(=O)CC(CC(=O)O)(C(=O)O)O1 (stereo partly specified)	0.118 µM (active)	–	–
CCCCOc1ccc(C(=O)Nc2ccc(F)cc2F)cc1	–	4.89% (inactive)	–
CCc1c(O)cc(O)c(C(=O)c2ccc(OCCN3CCOCC3)c(OC)c2)c1CC(=O)N(CCOC)CCOC	0.148 µM (active)	–	–
NC(=O)c1cccc(-c2cccc(OC(=O)NC3CCCCC3)c2)c1	–	-20.9% (inactive)	–
CCOC(=O)[C@@H](N)Cc1ccc(-c2cc(O[C@H](c3ccc(Cl)cc3-n3ccc(C)n3)C(F)(F)F)nc(N)n2)cc1	23.5 µM (active)	–	–
CS(=O)(=O)N1CCc2c(-c3cnc(N)nc3)nc(N3CCOCC3)nc21	459 nM (active) and 468 nM (active)	–	–
COc1ccc(S(=O)(=O)Nc2cccnc2Nc2ccc(O)cc2)cc1	9.34 µM (active)	–	–
O=C(O)c1ccc(Nc2ncc3c(n2)-c2ccc(Cl)cc2C(c2c(F)cccc2F)=NC3)cc1	325 nM (active) and 372 nM (active)	–	–
Cc1ncc(-c2ccnc(Nc3ccc(S(C)(=O)=O)cc3)n2)n1C(C)C	916 nM (active) and 525 nM (active)	–	–
Oc1ccc([C@@H]2Oc3ccc(O)cc3[C@@H]3CCC[C@@H]32)cc1	5.9 µM (active)	–	–
FC(F)c1nc2ccccc2n1-c1nc(N2CCOCC2)nc(N2CCOCC2)n1	72.8 nM (active) and 105 nM (active)	–	–
Cc1cnc(Nc2ccc(N3CCN(C)CC3)cc2)nc1Nc1cccc(S(=O)(=O)NC(C)(C)C)c1	1.86 µM (active)	–	–
N#Cc1c(C2CCNCC2)cc(-c2c(O)cccc2OCC2CC2)nc1N	9.34 µM (active)	–	–
Cc1ccccc1C(=O)Nc1ccc(C(=O)N2CCCC(O)c3cc(Cl)ccc32)c(C)c1 (stereo unspecified)	15 µM (active)	–	–
C#Cc1cccc(Nc2ncnc3cc(OCCOC)c(OCCO)cc23)c1	13.2 µM (active)	–	–
Cc1cncc2cccc(S(=O)(=O)N3CCCN(C(=O)CN)C[C@@H]3C)c12	1.45 µM (active)	–	–
O=C1CSC(=O)N1C(CCc1ccncc1)COc1ccc(-c2cccc([N+](=O)[O-])c2)cc1 (stereo unspecified)	11.8 µM (active)	–	–
CC(O)(C#Cc1ccc2c(c1)N(c1nc(N)ncc1Cl)CC2)c1nccs1 (stereo unspecified)	13.2 µM (active)	–	–
C=CC(=O)Nc1ccc2ncnc(Nc3ccc(OCc4cccc(F)c4)c(Cl)c3)c2c1	8.17 µM (active) and 4.68 µM (active)	–	–
c1ccc2c(Oc3nc(Nc4ccc(N5CCOCC5)cc4)c4ncn(C5CCCCC5)c4n3)cccc2c1	–	–	inactive
CN1CCCN(C(=O)c2cccc(-c3ccc(C=C4C(=O)Nc5ccc(Cl)cc54)o3)c2)CC1	0.184 µM (active)	–	–
CN1CCc2c(c3ccccc3n2Cc2ccc(C(=O)NO)cc2)C1	11.5 µM (active) and 16.6 µM (active)	–	–
Cc1coc2c1C(=O)C(=O)c1c-2ccc2c(C)cccc12	–	-10.2% (inactive)	–
c1cncc(CN2CCC(n3ncc4c(N5CCOCC5)nc(-c5ccc6[nH]ccc6c5)nc43)CC2)c1	1.15 µM (active) and 1.05 µM (active)	–	–
CC1=C(C(=O)Nc2cc3cn[nH]c3cc2F)C(c2ccc(Cl)cc2F)N=C(c2ccnc(Cl)c2)N1 (stereo unspecified)	2.58 µM (active) and 4.17 µM (active)	–	–
